Assay results taken from PubChem BioAssay (NCATS).
Results filed as inconclusive are left out. Calls of active or inactive are those of the source. Calls come from the whole dose curve; as a rule, active = well fitted inhibition curve with a large enough effect; inconclusive = small, poorly fitted or top-dose-only effect; inactive = flat fitted curve, though single readings scatter.

Target: Phospholipid hydroperoxide glutathione peroxidase GPX4 (Homo sapiens) (UniProt P36969)
Experiment: Primary qHTS Assay for Inhibitors of Recombinant Selenoprotein Glutathione Peroxidase 4 (GPX4) (AID 1845192); note: nearly all actives have a fitted effect of over 65% in size
Settings: recombinant GPX4, GR-coupled NADPH fluorescence, 15 min; series mostly up to 50 µM; activity change, negative = inhibition: at the top concentration
Procedure, shortened: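 NADPH consumption followed by fluorescence at 340/450 nm, t=0 and after 15 min at room temperature. Reaction started with cumene hydroperoxide (0.5 mM final) after 30 min compound–GPX4 preincubation; final 200 nM GPX4, 100 nM GR, 1 mM GSH, 0.5 mM NADPH.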
% is set by controls: 0 for no effect and ±100 for the full control effect.

Phospholipid hydroperoxide glutathione peroxidase GPX4 (Homo sapiens), sequence (P36969 whole entry, looked up): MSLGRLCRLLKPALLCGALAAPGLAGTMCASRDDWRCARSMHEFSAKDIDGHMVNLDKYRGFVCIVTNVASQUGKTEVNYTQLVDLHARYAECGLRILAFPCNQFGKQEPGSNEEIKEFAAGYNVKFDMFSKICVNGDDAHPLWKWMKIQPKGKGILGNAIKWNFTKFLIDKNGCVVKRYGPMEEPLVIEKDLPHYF

Structure (SMILES)	activity change, negative = inhibition
C/C(=C/CCC(CO)C1CCC2(C)C3CCC4C(C)(C)C(OC5OC(CO)C(O)C(O)C5O)CC(O)C45CC35CCC12C)COC1OC(CO)C(O)C(O)C1O (configuration not stated)	-11.4% [at 15.3 µM] (inactive)
CC(/C=C/[C@]1(O)[C@@]2(C)CO[C@@]1(C)C[C@@H](O)C2)=C\C(=O)O[C@@H]1O[C@H](CO)[C@@H](O)[C@H](O)[C@H]1O	-9.62% [at 27.8 µM] (inactive)
C/C=C(\C)C(=O)O[C@@H]1CC2[C@@H](CC=C3C[C@@H](O[C@H]4C[C@H](OC)[C@H](O[C@H]5C[C@H](OC)[C@H](O[C@H]6C[C@H](OC)[C@H](O[C@H]7C[C@@H](OC)[C@H](O[C@@H]8O[C@H](CO)[C@@H](O)[C@H](O)[C@H]8O)[C@@H](C)O7)[C@@H](C)O6)[C@@H](C)O5)[C@@H](C)O4)CC[C@@]32C)[C@@]2(O)CC[C@H](C(C)=O)[C@@]12C (some centres not stated)	-7.77% [at 9.73 µM] (inactive)
COC(=O)C1=CO[C@@H](O[C@@H]2O[C@H](CO)[C@@H](O)[C@H](O)[C@H]2O)[C@@H]2[C@@H](C(=O)OC)[C@@H](O)C(O)[C@H]12 (some centres not stated)	-4.33% [at 27.8 µM] (inactive)
CC(C)c1ccc(CC(=O)N2CCC[C@@H](c3cccc(OC(C)(C)C(=O)O)c3)C2)cc1	-8.35% (inactive)
CC(=O)O[C@@H]1[C@@H](OC(=O)/C=C/c2ccccc2)[C@H](C)O[C@@H](O[C@H]2[C@@H]3C=CO[C@@H](O[C@@H]4O[C@H](CO)[C@@H](O)[C@H](O)[C@H]4O)[C@@H]3[C@@]3(CO)O[C@@H]23)[C@@H]1OC(C)=O	-7.58% [at 15.3 µM] (inactive)
COc1ccccc1CC(C(=O)O)N(C)C(=O)c1ccccc1 (configuration not stated)	-13.2% [at 27.8 µM] (inactive)
